Measurements taken from PubChem BioAssay (NCI).
This is part of a sample that, as a whole, favours compounds with a hit. Of some 83,000 tested, about 20% had one in any assay.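 Values shown are percent growth following 48 h exposure of cells in 96-well plates to a single concentration of compound; below 10 was considered active.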 A number with no mark means an inactive call. Activity calls are given as the source filed them.

Assays:
Test in all cases: NCI-60 one-dose screen, 48 h (100 = growth as untreated, 0 = no growth, -100 = all killed)
Details in all cases: 10 µM unless noted
DU-145 prostate = system: DU-145 prostate
K-562 leukemia = system: K-562 leukemia
MALME-3M melanoma = system: MALME-3M melanoma
MDA-MB-231 breast = system: MDA-MB-231 breast
RXF 393 renal = system: RXF 393 renal
SF-268 CNS = system: SF-268 CNS
SF-295 CNS = system: SF-295 CNS
SF-539 CNS = system: SF-539 CNS
UACC-257 melanoma = system: UACC-257 melanoma
M14 melanoma = system: M14 melanoma

Structure (SMILES)	growth (DU-145 prostate)	growth (K-562 leukemia)	growth (MALME-3M melanoma)	growth (MDA-MB-231 breast)	growth (RXF 393 renal)	growth (SF-268 CNS)	growth (SF-295 CNS)	growth (SF-539 CNS)	growth (UACC-257 melanoma)	growth (M14 melanoma)
Cc1c(N2CN3C[C@H](C)N4CN(c5c(C)n(C)n(-c6ccccc6)c5=O)CN5C[C@@H](C)N(C2)C3C54)c(=O)n(-c2ccccc2)n1C (stereo not given in full)	112%	17.9%	104%	117%	101%	100%	99.3%	91.2%	105%	99.8%
O=C(Nc1ccccc1)c1sc(-c2ccccc2)cc1O	106%	82.6%	84.8%	105%	105%	98.1%	95.3%	90.8%	128%	96.2%
c1ccc(CNc2ccc3nc(CCC4CCCCC4)[nH]c3c2)cc1	80.1%	14.6%	58.3%	77.7%	66.5%	79.8%	81%	82.1%	74.2%	76.2%
O=C1CCC(C(=O)NN(c2ccccc2)c2ccccc2)N1 (stereo not given)	101%	12.2%	104%	110%	118%	83.2%	99%	94.6%	102%	12%
COc1ccc(Cn2cc(C(=O)N=Nc3c(O)[nH]c4c(Cl)cccc34)nn2)cc1	105%	89.2%	99.7%	98.5%	109%	94.7%	109%	108%	92.9%	106%
NC(=O)OCCn1cc(-c2nc(-c3c[nH]c4ncccc34)cs2)c2ccccc21	64.9%	11.8%	62.4%	49.7%	46.3%	50%	25.5%	33.8%	60.5%	11.8%
COc1cc(C(=O)c2c(N)ncn2-c2ccccc2)cc(OC)c1OC	100%	76.4%	106%	103%	86.8%	101%	91%	87%	109%	96.1%
CCCn1c(=S)sc2c1nc(C)n1c(Nc3ccccc3)nnc21	109%	37.6%	65.4%	84.5%	29.3%	99.4%	51.7%	62.9%	75.3%	89.1%
Cn1c(/C=C/[N+](=O)[O-])cc2ccccc21	-8.11% (active)	7.24% (active)	91.4%	63%	-97.1% (active)	93.4%	40.4%	-53.4% (active)	-5.1% (active)	-70.1% (active)
CCOC(=O)c1c2c(n3c1NCC3)-c1ccccc1C2=O	100%	87.3%	89.9%	107%	102%	99.6%	96%	93.7%	95.7%	104%
CC(C)=CC(=O)N[C@@H]1CC2CCC3C(CC[C@@]4(C)C3CC[C@@H]4C(C)N(C)C)[C@@]2(C)C[C@@H]1O (stereo not given in full)	74.1%	-17.1% (active)	32.3%	74.6%	20.6%	32.3%	11.1%	-19.5% (active)	31.2%	47.3%
CC1(C)CCC(S(=O)(=O)c2ccc3c(c2)/C(=N\O)c2cc(S(=O)(=O)N4CCN(c5ccc(F)cc5O)CC4)ccc2-3)CC1	-46% (active)	-78.4% (active)	-70.5% (active)	-63.7% (active)	-90% (active)	-54.4% (active)	-57.1% (active)	-88.2% (active)	-80.6% (active)	-81.9% (active)
Cc1cccc(-n2c(C)nc3ccc(N4CCCNC4=O)cc3c2=O)c1	109%	102%	102%	106%	116%	105%	101%	91.9%	105%	102%
